Here are results for nine compounds from PubChem BioAssay (NCATS).

A short description of experiment [1]: qHTS drug screen for cell cycle checkpoint inhibitors in PARPi-resistant BRCA-mutant ovarian cancer cell lines. (AID 1963452; calls by dose curve). The following applies: PEO1/OlaR viability, CellTiter-Glo luminescence, 96 h, stronger effect = lower value. The method, boiled down: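 PEO1, PEO4 and PEO1/OlaR ovarian cancer cells, 600 per well, exposed 96 h at 37C to a dilution series. Viability read by CellTiter-Glo luminescence, normalized to DMSO and empty wells; activity summarized as Z-AUC.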
A general note: In qHTS, concentration-response curves come from the screen itself.

Experiment [2] can be described thus: qHTS for identification of novel therapeutic agents for treatment of microphthalmiaassociated transcription factor (MiT) renal cell carcinoma (RCC) (AID 1963991; calls by dose curve; note: potency is the fitted concentration of half-maximal effect). To be noted: CellTiter-Glo, 48 h; for z-score: stronger effect = lower value; for Potency: active = Z-AUC below -0.8 in all three lines. The method, boiled down:
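Three TFE3-fusion RCC cell lines (UOK109, UOK124, UOK145), 500 cells/well, were exposed to the 1912-compound MIPE 4.0 library for 48 hours at 37 C. Viability was read by CellTiter-Glo luminescence, normalised to DMSO (100%) and empty wells (0%), with 11-concentration curve fits.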

Experiment [3] is described as follows: qHTS profiling for inhibitors of Plasmodium falciparum proliferation (AID 504749).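 For activity, negative = inhibition: 0% = DMSO vehicle and full inhibition = artemisinin control.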 Note: nearly all actives have a fitted effect of over 60% in size. Note: potency is the fitted concentration of half-maximal effect. To be noted: P. falciparum in erythrocytes, SYBR Green DNA, 72 h. The procedure, abridged: (§1)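 Three-day growth assay of blood-stage parasites in erythrocytes (0.3% parasitemia, 2.5% hematocrit) at 37 C, 5% CO2, quantified by SYBR Green DNA staining after overnight detergent lysis.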

In a further experiment the test system is 3D7. The description is as above. To be noted: P. falciparum in erythrocytes, SYBR Green DNA, 72 h; series mostly up to 28.7 µM. The method, boiled down: as §1
In a further experiment the test system is 7G8. The description is as above. The following applies: P. falciparum in erythrocytes, SYBR Green DNA, 72 h; series mostly up to 28.7 µM. The procedure, abridged:
as §1

The subject of a further experiment is AA1029. Described as above. The following applies: P. falciparum in erythrocytes, SYBR Green DNA, 72 h; series mostly up to 28.7 µM. The procedure, abridged: as §1
A further experiment has as its system AS120. Described as above. The following applies: P. falciparum in erythrocytes, SYBR Green DNA, 72 h; series mostly up to 28.7 µM. The method, boiled down:
as §1

The next experiment deals with ATS189. The description is as above. The following applies: P. falciparum in erythrocytes, SYBR Green DNA, 72 h; series mostly up to 28.7 µM. The method, boiled down: as §1
For a further experiment, the system named is ATS95. The experiment is described as above. The following applies: P. falciparum in erythrocytes, SYBR Green DNA, 72 h; series mostly up to 28.7 µM. The method, boiled down:
as §1

A further experiment concerns C2A. Described as above. To be noted: P. falciparum in erythrocytes, SYBR Green DNA, 72 h; series mostly up to 28.7 µM. The method, boiled down:
as §1

The subject of another experiment is CP185. The description is as above. The following applies: P. falciparum in erythrocytes, SYBR Green DNA, 72 h; series mostly up to 28.7 µM. The method, boiled down: as §1
For another experiment, the system named is CP191. The experiment is described as above. The following applies: P. falciparum in erythrocytes, SYBR Green DNA, 72 h; series mostly up to 28.7 µM. The method, boiled down: as §1
For another experiment, the system named is CP192. The experiment is described as above. To be noted: P. falciparum in erythrocytes, SYBR Green DNA, 72 h; series mostly up to 28.7 µM. The procedure, abridged: as §1
A further experiment concerns CP194. The description is as above. To be noted: P. falciparum in erythrocytes, SYBR Green DNA, 72 h; series mostly up to 28.7 µM. The method, boiled down: as §1
The subject of a further experiment is CP201. The experiment is described as above. The following applies: P. falciparum in erythrocytes, SYBR Green DNA, 72 h; series mostly up to 28.7 µM. The procedure, abridged:
as §1

Another experiment deals with CP211. The description is as above. To be noted: P. falciparum in erythrocytes, SYBR Green DNA, 72 h; series mostly up to 28.7 µM. The method, boiled down: as §1
The test system of another experiment is CP217. Described as above. To be noted: P. falciparum in erythrocytes, SYBR Green DNA, 72 h; series mostly up to 28.7 µM. The method, boiled down: as §1
In the next experiment the test system is CP215. The experiment is described as above. The following applies: P. falciparum in erythrocytes, SYBR Green DNA, 72 h; series mostly up to 28.7 µM. The procedure, abridged:
as §1

The mark [4] stands for this setting: measured here: PEO1 parental Z-AUC.
[5] abbreviates: TFE3-RCC UOK109 viability, measured here: UOK109 Z-AUC.
Setting [6] is: TFE3-RCC viability, measured here: UOK124 Z-AUC.
Where [7] appears, read: TFE3-RCC viability, measured here: UOK145 Z-AUC.

Structures are written as SMILES. Records with an inconclusive call do not appear. The source made the active and inactive calls. Unless noted, calls come from the whole dose curve; as a rule, active = well fitted inhibition curve with a large enough effect; inconclusive = small, poorly fitted or top-dose-only effect; inactive = flat fitted curve, though single readings scatter.

Turning to `O=C(O)c1ccccc1C(=O)Nc1ccc(-c2ccccc2)cc1`, the values for the Z-AUC in experiment [1], in experiment [1] (setting [4]) and in [1] (measured here: PEO4 Z-AUC) were 1.24 (inactive), 0.724 and 0.552, respectively. Besides, the z-score in experiment [2] (setting [5]) turned out to be 0.921; in experiment [2] (setting [6]) it was 0.86; in experiment [2] (setting [7]), 0.469.
As for `O=C1c2ccccc2-[n+]2ccc3c([nH]c4ccccc43)c21`, the values for the Z-AUC in experiment [1], in [1] (setting [4]) and in experiment [1] (measured here: PEO4 Z-AUC) were -1.18 (inactive), -1.75 and -2.31, respectively. Moreover, the Potency in experiment [2] (TFE3-RCC UOK109 viability) is 1.66 µM (active). The z-score in experiment [2] (setting [5]) was -1.69; in experiment [2] (setting [6]), -2.04; in experiment [2] (setting [7]) it was -1.7.
In the case of `CO[C@H]1C=CO[C@@]2(C)Oc3c(C)c(O)c4c(O)c(c5c(c4c3C2=O)NC2(CCN(CC(C)C)CC2)N=5)=NC(=O)C(C)=CC=C[C@H](C)[C@H](O)[C@@H](C)[C@@H](O)[C@@H](C)[C@H](OC(C)=O)[C@H]1C`, the z-score in experiment [2] (setting [5]) was 0.267; in [2] (setting [6]), 0.0618; in experiment [2] (setting [7]), 0.486.
For the compound `CC(C)(C)c1cc(C(=O)O)c(NC(=O)Nc2ccc3[nH]ncc3c2)s1`, the Z-AUC was -0.548 (inactive) in experiment [1], -0.418 in experiment [1] (setting [4]) and -0.766 in experiment [1] (measured here: PEO4 Z-AUC). The results for the z-score in [2] (setting [5]), in experiment [2] (setting [6]) and in experiment [2] (setting [7]) were 0.185, -0.00808 and 0.16, respectively.
As for `Clc1ccc(Cn2c(CN3CCCC3)nc3ccccc32)cc1`, the Z-AUC in experiment [1] is 1.16 (inactive); in experiment [1] (setting [4]), 0.912; in experiment [1] (measured here: PEO4 Z-AUC) it was 1.11. In experiment [3] (at 12.8 µM (top of the series), parasite line A), the activity, negative = inhibition is 5.36% (inactive). Moreover, the outcome with 3D7, with AA1029, in the experiment on ATS95, in the experiment on C2A, with CP185 and in the experiment with CP201 was inactive. The Potency in the experiment on 7G8 is 3.16 µM (active). Moreover, the Potency entry in the experiment on AS120, in the experiment with ATS189, in the experiment on CP191, in the experiment with CP192, in the experiment with CP194 and with CP211 was “inactive” in each case. Moreover, in the experiment on CP217, the Potency entry is “inactive”.
`COc1cc2nc(-c3ccc(N4CCN(C)CC4)cc3)nc(NCCN3CCOCC3)c2cc1OC`: the values for the Z-AUC in experiment [1], in experiment [1] (setting [4]) and in experiment [1] (measured here: PEO4 Z-AUC) were -0.0476 (inactive), -0.00961 and -0.573, respectively. For the same compound, the Potency in experiment [2] (TFE3-RCC UOK109 viability) is 1.18 µM (active). Besides, the z-score was -1.15 in experiment [2] (setting [5]), -1.85 in experiment [2] (setting [6]) and -1.4 in [2] (setting [7]).
Take `CC=CC(=O)N(CC)c1ccccc1C`: the z-score in experiment [2] (setting [5]) stood at 1.15; in experiment [2] (setting [6]), 0.231; in experiment [2] (setting [7]) it was 0.523.
On to `O=c1cc(-c2ccccc2)oc2cc(O)cc(O)c12`, for which the Z-AUC in experiment [1] was 1.05 (inactive); in experiment [1] (setting [4]), 1.12; in experiment [1] (measured here: PEO4 Z-AUC) it was 1.3. The z-score in experiment [2] (setting [5]) came to 0.364; in [2] (setting [6]), 0.638; in experiment [2] (setting [7]), 0.538.
As to `Cc1cnc(C(=O)O)c[n+]1[O-]`, the Z-AUC in experiment [1] was -0.768 (inactive); in experiment [1] (setting [4]), -0.301; in [1] (measured here: PEO4 Z-AUC), -0.6. The activity, negative = inhibition in [3] (at 28.7 µM (top of the series), parasite line A) was -1.49% (inactive); in experiment [3] (at 28.7 µM (top of the series), parasite line B) it was -8.14% (inactive). For the same compound, the compound was called inactive in the experiment on 3D7, in the experiment with AA1029, with ATS95, in the experiment with C2A, in the experiment with CP185 and with CP201. The Potency entry with 7G8, in the experiment with AS120, in the experiment on ATS189, in the experiment on CP191, with CP192 and with CP194 was “inactive” each time. The Potency entry in the experiment with CP211, with CP215 and in the experiment with CP217 was “inactive” each time.
